Experimental data taken from PubChem BioAssay (NCI).
About 83,000 compounds went through this panel and 20% of them were active in at least one assay; those are over-represented in the sample as a whole.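 Note: values are percent growth. 100 is the growth of untreated cells, values between 100 and 0 indicate rising inhibition; between -100 and 0 indicates cell death.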 A number with no mark means an inactive call. Active and inactive are the calls of the source.

Each compound was assayed on SK-MEL-5 melanoma (assay: NCI-60 one-dose screen, 48 h (100 = growth as untreated, 0 = no growth, -100 = all killed)). Settings: 10 µM unless noted.
Description: Growth inhibition of the SK-MEL-5 human tumor cell line is measured as a screen for anti-cancer activity. Cells are grown in 96 well plates and exposed to the test compound for 48 hours. Compounds are tested at a single concentration, which is 10^-5 M for most compounds. The reported endpoint is percent growth (GI% or GIPRCNT), where numbers from 0 - 100% represent growth inhibition, and numbers from -100% - 0 represent cell death. For example, a value of 40 represents 60% growth inhibition. A value of 0 means no net growth occurred over the course of the experiment. A value of -40 indicates 40% of cells at the beginning of the experiment died by the end of the experiment. A value of -100 means all cells are dead at the end of the experiment.
NCI-60 Human Tumor Cell Lines Screen was performed using the standard one-dose NCI protocol, which is described in more detail at https://dtp.cancer.gov/discovery_development/nci-60/default.htm.
Compounds with GIPRCNT values below 10 were considered active. Activity score was based on GIPRCNT using the following formula: […]
Score is 0 for GIPRCNT values of 100 or above, 50 for GIPRCNT values of 0, and 100 for GIPRCNT values of -100.

Q: For `COC(=O)c1ccc2[nH]c(O)c(C(=Nc3ccc(N(C)C(=O)CN4CCN(C)CC4)cc3)c3ccc4c(c3)OCO4)c2c1`, which growth is on record?
A: The growth was 10.1%.

Q: `Nc1nc2c(c3cnccc13)C(c1cccc(Br)c1)Cc1cnccc1-2` (stereo not given) was tested. Which growth did it give?
A: The growth was -30.4% (active).

Q: For `O=C(Nc1cccc(Cn2c(=O)[nH]c3ccc(Oc4ncccn4)cc3c2=O)c1)c1cc(Cl)cc(Cl)c1`, which growth is on record?
A: The growth was 56.8%.

Q: `CCCCCCCCCCCCCCCCCC1=NCCN1CCNC(C)=O` was tested. Which growth did it give?
A: Its growth is 102%.

Q: How did the growth turn out when `O=C(/C(Br)=C/c1ccccc1)c1ccccc1` was run?
A: The growth was 84.9%.

Q: With `COc1ccccc1Cn1cc2c(c1)-c1oncc1CC2` as the compound, how does the growth read?
A: Its growth is 18%.

Q: How did the growth turn out when `CCOC(=O)c1c(C)oc2ncnc(Nc3ccc(NC(=O)Nc4ccc(CC)cc4)cc3)c12` was run?
A: The growth was 93.8%.

Q: For `CC(=O)c1nn(-c2ccc(C)cc2)cc1C(=O)c1cc2c(ccc3ccccc32)oc1=O`, which growth is on record?
A: Its growth is 95.6%.

Q: How did the growth turn out when `O=C(Oc1ccccc1)c1ccccc1Cl` was run?
A: Its growth is 104%.

Q: Which growth does the source give for `[N-]=[N+]=Nc1ncc(-c2ccc(C(F)(F)F)cc2)c(NC2CCCCCC2)n1` here?
A: The growth was 26.5% [100 µM].

Q: For `O=C(CCCC(=O)Nc1ccc(Cn2nnc3cc(Cl)c(Cl)cc32)cc1)Nc1ccc(CN2N=NC3C=C(Cl)C(Cl)=CC32)cc1` (stereo not given), which growth is on record?
A: Its growth is 89.8%.

Q: How did the growth turn out when `CCN(CC)CCCC(C)Nc1c(C)cnc2cc(Cl)c(C)cc12` (stereo not given) was run?
A: Its growth is 90.2%.

Q: How did the growth turn out when `COc1cc([C@@H]2c3cc4c(cc3[C@H](O)[C@H]3COC[C@@H]23)OCO4)cc(OC)c1OC` was run?
A: The growth was 51%.

Q: Which growth does the source give for `O=C(/C=C1\C(=O)N(Cc2ccc([N+](=O)[O-])cc2)c2ccccc21)c1ccc(OCCN2CCCCC2)cc1` here?
A: The growth was 33.9%.

Q: With `CC(=O)/C(=C\c1c(-c2ccccc2)[nH]c2ccccc12)S(=O)(=O)c1ccccc1` as the compound, how does the growth read?
A: The growth was 9.11% (active).

Q: `CN(C)CCOC(=O)C(C)(C)C` was tested. Which growth did it give?
A: The growth was 105%.

Q: How did the growth turn out when `COC(=O)c1ccc2[nH]c(O)c(C(=Nc3ccc(N(C)C(=O)CN4CCN(C)CC4)cc3)c3ccc(OC)cc3)c2c1` was run?
A: Its growth is 28.5%.

Q: With `Oc1ccccc1\C=N/N=C/C=C/c1ccccc1` as the compound, how does the growth read?
A: Its growth is 97.4%.

Q: Which growth does the source give for `CC(=O)N(N=O)c1ccc([N+](=O)[O-])cc1Cl` here?
A: Its growth is 18.6%.

Q: Which growth does the source give for `CC(C)C(=O)c1ccc(Cl)s1` here?
A: Its growth is 92.8%.

Q: `COc1ccccc1Nc1nnc(COc2ccc(CNC(=O)CCCC/C=C/C(C)C)cc2OC)o1` was tested. Which growth did it give?
A: Its growth is 98%.

Q: For `N=C(N)c1ccc(-c2ccc(-c3cc(Cl)cc(Cl)c3)s2)cc1`, which growth is on record?
A: The growth was -93.7% (active).

Q: Which growth does the source give for `N/C(=N\O)c1ccncc1` here?
A: The growth was 113%.

Q: With `CCCCCCCCCCCCCCCCCC1=NCCN1CS(=O)(=O)O` as the compound, how does the growth read?
A: The growth was 87.3%.

Q: For `Cc1nn(-c2ccccc2)c(N)c1N=C1NC(=O)/C(=C/c2ccc(Cl)cc2)S1`, which growth is on record?
A: The growth was 92.1%.

Q: Which growth does the source give for `CC(=O)N1N=C(c2ccc(Cl)cc2)CC1c1cn(-c2ccccc2)nc1-c1ccc([N+](=O)[O-])cc1` (stereo not given) here?
A: The growth was 101%.

Q: For `COc1ccc(Nc2c3ccccc3nc3ccccc23)cc1`, which growth is on record?
A: Its growth is 24.8%.

Q: With `O=C(N/N=C/c1coc2ccccc2c1=O)c1cc2oc(-c3ccccc3)cc2[nH]1` as the compound, how does the growth read?
A: Its growth is 84%.

Q: `COc1ccc(OC)c(Cn2cc3c(c2-c2ccccc2)CCc2cnoc2-3)c1` was tested. Which growth did it give?
A: Its growth is 40.2%.

Q: With `C=C(C)C(C(=O)OCC)(C(=O)OCC)C(C)C` as the compound, how does the growth read?
A: Its growth is 98.3%.

Q: How did the growth turn out when `CC1CCCCC[N+]12CCCC2` (stereo not given) was run?
A: Its growth is 99.5%.

Q: With `COc1ccc(/C=C/C(=O)/C=C/c2cc3ccccc3[nH]c2=O)cc1` as the compound, how does the growth read?
A: The growth was 86.7%.

Q: For `COc1ccc(C(O)(c2ccccc2)C(C(=O)O)c2ccccc2)cc1` (stereo not given), which growth is on record?
A: Its growth is 102%.

Q: Which growth does the source give for `CCCCCCCCCCCCCCCCNC(=O)Nc1ccc(C)c(NC(=O)NCCCCCCCCCCCCCCCC)c1` here?
A: The growth was 98.4%.

Q: For `O=C(/C=C/c1ccc(Br)cc1)c1ccccc1`, which growth is on record?
A: The growth was 95.3%.

Q: How did the growth turn out when `CC[N+](C)(C)N` was run?
A: Its growth is 95.4%.

Q: With `O=C(/C=C/c1c[nH]c2ccccc12)c1cc2ccccc2o1` as the compound, how does the growth read?
A: Its growth is 102%.

Q: Which growth does the source give for `O=C(CCl)c1ccc2c(c1)CCCC2` here?
A: Its growth is 106%.

Q: `CCCCCCCCCCC(C[N+](C)(C)C/C=C/c1ccccc1)C(O)c1ccccc1` (stereo not given) was tested. Which growth did it give?
A: Its growth is 30.6%.

Q: Which growth does the source give for `NNC(=O)CNc1ccc2ccccc2c1` here?
A: Its growth is 101%.
